Screening data deposited in PubChem BioAssay by Broad Institute.
PRC2 inh – EZH2 (human) methyltransferase inhibition | Q15910 | PRC2 H3K27 methylation, DELFIA TRF, 1 h | inhibition, % at 12.5 µM | 57,000 tested, 0.35% active;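 active = mean inhibition of replicates at least 50% and every single replicate also reaching 50%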;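 also: dimethyl H3K27 on biotinylated H3 21-44 peptide detected by antibody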
Target sequence (Q15910 whole entry, looked up): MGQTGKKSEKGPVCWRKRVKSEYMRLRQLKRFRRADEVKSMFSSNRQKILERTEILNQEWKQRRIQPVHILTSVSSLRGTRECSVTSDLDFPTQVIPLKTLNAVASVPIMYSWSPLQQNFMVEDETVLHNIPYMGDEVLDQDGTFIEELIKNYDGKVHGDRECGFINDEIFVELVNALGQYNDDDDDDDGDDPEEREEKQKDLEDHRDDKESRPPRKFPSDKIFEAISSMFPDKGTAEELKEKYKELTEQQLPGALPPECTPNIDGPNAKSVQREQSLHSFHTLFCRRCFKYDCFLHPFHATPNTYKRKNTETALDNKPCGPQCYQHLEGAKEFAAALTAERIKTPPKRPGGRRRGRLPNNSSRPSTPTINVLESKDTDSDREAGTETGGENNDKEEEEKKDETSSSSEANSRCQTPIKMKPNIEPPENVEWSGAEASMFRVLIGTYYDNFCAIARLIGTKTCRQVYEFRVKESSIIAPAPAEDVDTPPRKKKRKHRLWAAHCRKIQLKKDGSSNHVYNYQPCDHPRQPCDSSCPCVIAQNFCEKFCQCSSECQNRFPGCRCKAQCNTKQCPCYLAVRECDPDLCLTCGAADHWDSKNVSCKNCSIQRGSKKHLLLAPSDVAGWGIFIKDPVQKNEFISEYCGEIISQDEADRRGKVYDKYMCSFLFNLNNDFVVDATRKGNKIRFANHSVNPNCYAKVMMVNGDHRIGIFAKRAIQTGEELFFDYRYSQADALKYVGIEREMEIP
A number is an active result; - = inactive. The sample as a whole holds a higher share of hits than the screen did.

SMILES	PRC2 inh
C[C@@H]1CN([C@H](C)CO)C(=O)c2c(c3ccccc3n2C)-c2ccccc2CO[C@H]1CN(C)S(=O)(=O)c1ccc(Cl)cc1	-
CC1(C)CC[C@]2(C(=O)O[C@@H]3O[C@H](CO)[C@@H](O)[C@H](O)[C@H]3O)CC[C@]3(C)C(=CCC4[C@@]5(C)C[C@@H](O)[C@H](O)C(C)(C)C5CC[C@]43C)C2[C@@H]1O (stereo not given in full)	68
C[C@H]1CN([C@@H](C)CO)C(=O)c2cc(NS(=O)(=O)c3cccs3)ccc2O[C@@H]1CN(C)Cc1ccc(-c2ccccc2)cc1	72
N#Cc1c(C(F)(F)F)cc(-c2cccs2)nc1SCC(=O)Nc1c(F)cccc1F	-
Cc1cc(C)nc(SCC(=O)c2ccc(Oc3ccccc3)cc2)n1	57
COCC#Cc1cnc2c(c1)C(=O)N([C@@H](C)CO)C[C@H](C)[C@@H](CN(C)S(C)(=O)=O)O2	-
CC(Sc1nc2ccccc2[nH]1)C(=O)Nc1cccc(Cl)c1 (stereo not given)	-
CO[C@@H]1CN(C)C(=O)c2ccc(NS(C)(=O)=O)cc2OC[C@H](C)N(CC2CCCCC2)C[C@H]1C	-
Cc1cc(Cl)ccc1OC(C)C(=O)Nc1ccc(C(=O)Nc2ccccc2C(=O)O)cc1 (stereo not given)	60
O=C(CSc1nc2sc3c(c2c(=O)[nH]1)CCCC3)N(c1ccccc1)c1ccccc1	-
CN(C)CC(=O)N[C@@H]1CC[C@@H](CCn2cc(C3CCCCC3)nn2)O[C@H]1CO	-
O=C(CSc1nnc(-c2cccnc2)n1-c1ccccc1)Nc1ccc(Oc2ccccc2)cc1	-
CCc1ccccc1NC(=O)CSc1c(C)n[nH]c1C	-
O=c1cc(-c2ccc(O)cc2)oc2cc(O[C@@H]3O[C@H](CO)[C@@H](O)[C@H](O)[C@H]3O[C@@H]3OC[C@](O)(CO)[C@H]3O)cc(O)c12	-
Clc1ccc(SCc2csc(-c3ccsc3)n2)cc1	63
CC(C)(C)[S@@](=O)N1Cc2cc(C(=O)NCc3ccncc3)nc(-c3cccc(-c4ccc(C#N)cc4)c3)c2[C@H]1CCO	-
CNC[C@@H]1Oc2ncc(-c3ccc(OC)cc3)cc2C(=O)N([C@@H](C)CO)C[C@@H]1C	-
COC(=O)C1=COC(O[C@@H]2O[C@H](CO)[C@@H](O)[C@H](O)[C@H]2O)[C@@H]2[C@@H](C)[C@@H](OC(=O)/C=C/c3ccc(O)c(O)c3)[C@@H](O)[C@H]12 (stereo not given in full)	-
CCS(=O)(=O)Nc1ccc2c(c1)C(=O)N(C)C[C@H](OC)[C@H](C)CN(CC1CCCC1)[C@H](C)CO2	-
C[C@H](CO)N1C[C@H](C)[C@H](CN(C)Cc2ccccc2F)Oc2ncc(-c3ccccc3F)cc2C1=O	-
CCCC(=O)Nc1ccc2c(c1)OC[C@H](C)N(Cc1ccncc1)C[C@@H](C)[C@@H](OC)CN(C)C2=O	-
C[C@@H]1CCCCO[C@@H](CN(C)C)[C@H](C)CN([C@H](C)CO)C(=O)c2cc(NC(=O)Nc3ccc(C(F)(F)F)cc3)ccc2O1	-
Cc1ccc(S(=O)(=O)Nc2ccc3c(c2)C(=O)N([C@@H](C)CO)C[C@@H](C)[C@@H](CN(C)C)OCCCC[C@@H](C)O3)cc1	-
COc1ccccc1NC(=O)CSc1nc2sc(C)c(C)c2c(=O)n1-c1ccc(C)c(C)c1	-
COCC(=O)N(C)C[C@@H]1Oc2ncc(C3=CCCCC3)cc2C(=O)N([C@H](C)CO)C[C@@H]1C	-
SMILES	PRC2 inh
CNC[C@@H]1Oc2c(NC(=O)c3ccc(-c4nccs4)cc3)cccc2C(=O)N([C@@H](C)CO)C[C@@H]1C	-
C[C@H]1CN([C@@H](C)CO)C(=O)c2cccc(NC(=O)Nc3ccccc3)c2O[C@H]1CN(C)S(C)(=O)=O	-
Cc1ccn2cc(-c3cccc(NS(=O)(=O)c4cc([N+](=O)[O-])ccc4C)c3)nc2c1	-
C[C@H]1CN([C@@H](C)CO)S(=O)(=O)c2ccc(C#CC3CC3)cc2O[C@@H]1CN(C)Cc1ccncc1	-
COc1c(O)cc2c(=O)oc3c(OC)c(O[C@@H]4OC[C@@H](O)[C@H](O)[C@H]4O)cc4c(=O)oc1c2c34	80
N#Cc1c(C(F)(F)F)cc(-c2cccs2)nc1SCC(O)COc1ccc(Cl)cc1 (stereo not given)	-
COc1c(O[C@@H]2O[C@H](C(=O)O)[C@@H](O)[C@H](O)[C@H]2O)cc2oc(-c3ccc(O)cc3)cc(=O)c2c1O	-
O=C(CSc1ncn[nH]1)N(c1ccccc1)c1ccccc1	-
Clc1ccc2nc(SCc3csc(Nc4ccccc4)n3)oc2c1	-
COc1cc(O[C@@H]2O[C@H](CO)[C@@H](O)[C@H](O)[C@H]2O)c2c(=O)cc(-c3ccccc3)oc2c1OC	-
CN(C)/C=C/C=C1C(=O)CCCC1=O	54
N#Cc1c(-c2ccccc2)nc(SCC(=O)N(c2ccccc2)c2ccccc2)[nH]c1=O	52
O=C(O)CCCCCCC(=O)N/N=C/CCC1CCCCC1	-
CC(C)NC(=O)N(C)C[C@H]1Oc2cc(-c3ccccc3F)ccc2S(=O)(=O)N([C@@H](C)CO)C[C@H]1C	-
CC(C)c1ccccc1NC(=O)CN(C)S(=O)(=O)c1ccc(Br)cc1	-
O=S(=O)(NCCCCCCc1ccccc1)c1cccc2c(Cl)cccc12	55
C[C@H]1CN([C@@H](C)CO)C(=O)c2cc(NC(=O)Nc3ccc(F)cc3)ccc2O[C@@H]1CN(C)S(C)(=O)=O	-
C[C@@H]1CN([C@@H](C)CO)C(=O)c2cc(NS(=O)(=O)c3cccs3)ccc2O[C@@H]1CN(C)Cc1ccccc1	-
CC(C)(C)[S@](=O)N1Cc2cc(C(=O)NCCc3ccncc3)nc(-c3cccc(-c4cccc(C#N)c4)c3)c2[C@@H]1CCO	-
NCCCCCCNS(=O)(=O)c1cccc2c(Cl)cccc12	-
CC1CC[C@]2(C(=O)OC3OC(COC4OC(CO)C(O)C(O)C4O)C(O)C(O)C3O)CC[C@]3(C(=O)O)C(=CCC4[C@@]5(C)CC[C@H](OC6OC(C)C(O)C(O)C6O)C(C)(C)C5CC[C@]43C)C2C1C (stereo not given in full)	71
CC(Sc1nc(-c2ccccc2)c(C#N)c(=O)[nH]1)C(=O)Nc1ccc(Cl)cc1 (stereo not given)	-
CC1(C)CC[C@]2(C(=O)O[C@@H]3O[C@H](CO)[C@@H](O)[C@H](O)[C@H]3O)CC[C@]3(C)C(=CCC4[C@@]5(C)CC[C@H](OC6O[C@H](CO)[C@@H](O)[C@H](O[C@@H]7O[C@H](CO)[C@@H](O)[C@H](O)[C@H]7O)[C@H]6O)C(C)(C)C5CC[C@]43C)[C@@H]2C1 (stereo not given in full)	-
